Screens (PubChem)
This is a sample that favours compounds with a hit; in the whole collection about 2.2% have one here.
KLF5 inhibitor – kruppel-like factor 5 inhibition; DLD-1 KLF5 promoter-luciferase reporter, luminescence; inhibition, % at 5 µM; actives 0.23% (n = 290,000);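 active = inhibition above a per-plate limit of that plate's mean compound inhibition plus 3 SD, cut at about 60% in these data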;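 note: 0% = DMSO wells and 100% = LY294002 at 200 µM; higher means less KLF5 promoter-driven luciferase light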
IEC-6 cytotox – kills IEC-6 intestinal cells in KLF5 counter-screen; IEC-6 cytotoxicity, luminescence viability; AID 1825; actives 0.78% (n = 290,000); inhibition, % at 5 µM;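 note: 0% = plate median of test compound wells and 100% = cytotoxic reference compound wells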
aSyn 5UTR inh – 5' untranslated region of α-synuclein, MLPCN primary screen. alpha-synuclein 5'UTR reporter, inhibitor activity. inhibition, % (tested at 7.5 µM). actives 0.82% (n = 300,000); in the data active = inhibition above about 60%;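 note: H4 neuroglioblastoma cells stably carrying SNCA 5'UTR luciferase fusion; 0% = DMSO wells and 100% = positive control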
Ba/F3 V617F tox – loss of viability in JAK2V617F-driven Ba/F3 cells | Ba/F3 EpoR-JAK2V617F viability, ATP luminescence | inhibition, % at 5.6 µM | actives 1.1% (n = 220,000) | AID 1446;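 active = inhibition above the campaign mean plus 3 SD over all tested compounds, cut at about 24% in these data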;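 note: cytokine-independent growth of Ba/F3 cells driven by EpoR plus mutant JAK2; 0% = DMSO-treated cells and 100% = JAK inhibitor I control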
BaF3 parental – parental Ba/F3 viability inhibition as JAK2V617F counter-screen | AID 1486 | actives 1.1% (n = 220,000) | inhibition, % at 5.6 µM | CellTiter-Glo ATP luminescence;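 active = inhibition above a per-campaign cutoff, the mean inhibition of all tested compounds plus 3 SD, cut at about 27% in these data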;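 note: 0% = DMSO wells and 100% = JAK Inhibitor I control wells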
APP 5UTR inh – APP translation inhibition; SH-SY5Y APP 5'UTR-luciferase reporter, luminescence; inhibition, % at 2 µM; actives 0.82% (n = 190,000); AID 1285;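 active = inhibition above a set limit, derived from the sample mean plus 3 SD, cut at about 45% in these data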
IEC-6 tox confirm – IEC-6 cytotoxicity, confirmation assay | shares compounds with IEC-6 cytotox | IEC-6 rat intestinal epithelial viability, luminescence | inhibition, % at 5 µM | actives 63% (n = 1,900);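 note: 0% = vehicle and 100% = reference cytotoxic drug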
* hit, by the source's call; nt = not tested or not shown. Cut-off read from the data, not from the text of the source, unless noted: active = inhibition above about 22%; inactive = the rest.

SMILES | KLF5 inhibitor | IEC-6 cytotox | aSyn 5UTR inh | Ba/F3 V617F tox | BaF3 parental | APP 5UTR inh | IEC-6 tox confirm
CCN1/C(=C/c2ccc3cc(C)cc(C)c3[n+]2CC)Sc2cc(C)ccc21 | 16 | 43* | nt | 101* | 86* | 61* | 37*
C=CCc1cccc([C@@H]2[C@@H](C)CC[C@H]3C(=O)N4[C@@H](c5cc(OC)c(OC)c(OC)c5)c5[nH]c6ccccc6c5C[C@H]4C(=O)N23)c1 | 35 | 34* | 31 | -4 | -1 | -3 | 9
O=S(=O)(NCCC1=CCCCC1)c1ccc(OC(F)(F)F)cc1 | nt | nt | 3 | nt | nt | nt | nt
Cc1ccc(-n2c(O)c(/C=C3/C(c4ccccc4)=Nc4ccccc43)c(=O)[nH]c2=O)cc1 | 28 | 66* | -4 | 74* | 61* | 76* | 60*
CCS(=O)(=O)c1ncc(Cl)c(C(=O)Nc2ccc(S(=O)(=O)N3CCCC(C)C3)cc2)n1 (stereo unspecified) | 55 | 101* | 72* | nt | nt | nt | 4
N#CC1=C(N)Oc2cc(N)ccc2C1c1cccc(Br)c1 (stereo unspecified) | 61 | 81* | 119* | nt | nt | nt | 54*
CCc1ccc(-n2cc(-c3ccc(F)cc3)[n+]3c2SCCC3)cc1 | -3 | 28* | 28 | 83* | 74* | 4 | 26*
NCCCNc1nc(N)c([N+](=O)[O-])c(NC2CCCCC2)n1 | 55 | 46* | 49 | nt | nt | nt | 43*
Cc1ccc(/C=C/c2ccc(N(C)C)cc2)[n+](C)c1 | -7 | 32* | 19 | nt | nt | nt | 26*
Cc1cc(CN2C(=O)c3ccccc3C2=O)no1 | -17 | 2 | 12 | 3 | 2 | 4 | nt
C=CCNc1ncnc2c1ncn2C1OC(CO)C(O)C1O (stereo unspecified) | 17 | 74* | 36 | -1 | 0 | 10 | 49*
CC(Oc1ccc(Cl)cc1)C(=O)Nc1ccc(S(=O)(=O)N2CCOCC2)cc1 (stereo unspecified) | 6 | 1 | -4 | nt | nt | nt | nt
COc1ccc(Nc2nc(-c3ccncc3)nc3ccccc23)cc1 | -34 | 30* | -7 | nt | nt | nt | 19
COCCCNC(=S)Nc1cc2oc3ccccc3c2cc1OC | 16 | 34* | 0 | nt | nt | nt | 22*
O=[N+]([O-])c1cc(Cl)cc2c1nc(NCCO)c1ccccc12 | 21 | 25* | -207 | -1 | 8 | nt | 26*
Cc1ccc(N=Nc2c(N)[nH]n3c(=O)cc(C)nc23)cc1 | -26 | 22* | -54 | -2 | 0 | 2 | 16
CCC1Oc2ccccc2N(CC(=O)NC2CCCCC2C)C1=O (stereo unspecified) | -32 | -2 | -11 | nt | nt | nt | nt
CCSc1nnc(-c2ccc(S(=O)(=O)N3CCOCC3)cc2)n1C | 3 | 8 | 10 | nt | nt | nt | nt
COc1ccc(C2=Nn3c([n+](C)c4ccccc43)SC2)cc1 | 15 | 30* | 2 | 100* | 77* | 13 | 24*
CN(C)S(=O)(=O)NCC1CCCN(Cc2cc3ccccc3s2)C1 (stereo unspecified) | -22 | -4 | 6 | nt | nt | nt | nt
Cc1ccc(-c2nnn3c2nc(NCCc2ccc(S(N)(=O)=O)cc2)c2ccccc23)cc1 | 8 | 55* | -19 | 3 | 7 | 4 | 4
CC(=O)OCCCN1C(=O)c2cccc3cc(Br)cc(c23)C1=O | -3 | 6 | 14 | nt | nt | nt | nt
CCN(CC)c1ccc2nc3ccccc3[n+](CC)c2c1 | 20 | 34* | 59 | nt | nt | nt | 33*
CC1Sc2ccc(S(=O)(=O)N3CCC(C(=O)N(C)Cc4ccccc4)CC3)cc2NC1=O (stereo unspecified) | -1 | 8 | 18 | nt | nt | nt | nt
Cc1ccnn1CCC(=O)O | -6 | 0 | -9 | -1 | 0 | nt | nt
SMILES | KLF5 inhibitor | IEC-6 cytotox | aSyn 5UTR inh | Ba/F3 V617F tox | BaF3 parental | APP 5UTR inh | IEC-6 tox confirm
COc1ccc(CN(C(=O)c2oc3cc(C)ccc3c2C)C2CCS(=O)(=O)C2)cc1OC (stereo unspecified) | -3 | -1 | 35 | nt | nt | nt | nt
N#CC1=C(N)Oc2cc(N)ccc2C1c1cccc(F)c1 (stereo unspecified) | 38 | 51* | -137 | nt | nt | nt | 42*
COC(=O)c1ccccc1NC(=O)CNc1cc(Cl)ccc1N1CCOCC1 | -8 | 10 | 19 | 3 | 10 | -6 | nt
CCOc1ccccc1NC(=O)N1CCCN(c2ncccc2C#N)CC1 | -16 | 2 | -8 | nt | nt | nt | nt
COc1ccc(C/C(C)=N\NC(=O)c2cn(C)c3ccccc23)cc1OC | 41 | 31* | 14 | 18 | 10 | nt | -9
COCc1[nH][nH]c(=O)c1C=Nc1ccc(C(F)(F)F)cc1 | -5 | -8 | -7 | -2 | 5 | 2 | nt
COc1ccccc1C(CNc1ccc(S(=O)(=O)N2CCCC2)cc1[N+](=O)[O-])N(C)C (stereo unspecified) | -22 | 22* | 19 | nt | nt | nt | 8
COc1cc(C2CC(=O)Nc3n[nH]c(-c4ccccc4)c32)cc(OC)c1OC (stereo unspecified) | -15 | 2 | -120 | 2 | -4 | nt | nt
COc1ccc2cc1Oc1ccc(cc1)CC1c3c(cc(OC)c4c3Oc3cc5c(cc3O4)CCNC5C2)CCN1C (stereo unspecified) | -10 | 45* | 114* | -1 | 1 | nt | 8
O=C(CCc1ccccc1)Nc1ncc2c(n1)CCCC2=O | -45 | 3 | -12 | 6 | 9 | 10 | nt
Cc1ccc(Cl)cc1NC(=O)c1cc2ccccc2cc1O | -23 | -4 | 54 | -6 | 0 | nt | nt
Cc1cccc(OCCN2C(=O)C(=O)c3cc(C)ccc32)c1 | -26 | 79* | -50 | 86* | 84* | 93* | 56*
COc1cc2c(cc1OC)C(COc1ccc(F)cc1)N(C(C)=O)CC2 (stereo unspecified) | -40 | -4 | 22 | nt | nt | nt | nt
CCOC(=O)C1CCN(S(=O)(=O)c2c(Cl)ccc3nonc23)CC1 | 60 | 100* | -309 | nt | nt | nt | 41*
Cc1ccccc1C[n+]1cccc2ccccc21 | nt | nt | -19 | nt | nt | nt | nt
COc1ccc(NS(=O)(=O)c2ccc3ccccc3c2)c2ncccc12 | 34 | 60* | 56 | nt | nt | nt | 52*
Brc1ccc2[nH]c3c(N4CCc5ccccc5C4)ncnc3c2c1 | -2 | -2 | -43 | 1 | 1 | 10 | nt
O=C(c1ccccc1)c1c[nH]c(C(=O)NNc2ccccc2)c1 | 15 | 5 | 22 | -2 | 1 | -3 | nt
O=C(COc1ccccc1)NC1CCCN(Cc2ccccc2F)C1 (stereo unspecified) | -26 | -2 | -7 | nt | nt | nt | nt
N=C1S/C(=C\c2ccc(-c3cccc(Cl)c3)o2)C(=O)N1c1nccs1 | -31 | 4 | 53 | 0 | 6 | 36 | nt
C=CCOc1ccc(C2N3CC4(C)CN2CC(CCC)(C3)C4=O)cc1 (stereo unspecified) | 7 | -5 | nt | 4 | 1 | 0 | nt
CCOC(=O)c1sc(NC(=O)CCc2ccccc2)nc1C | 46 | 54* | -146 | nt | nt | nt | 22*
CCN1CCc2c(sc(NC(=O)c3ccc4ccccc4c3)c2C(N)=O)C1 | -22 | 45* | -194 | nt | nt | nt | 8
CCOc1cccc(-c2nnc3n2N=C(c2cc(OC)ccc2OC)CS3)c1 | 38 | 58* | 63* | 80* | 81* | 88* | 52*
Cc1cccc(OCC(=O)NCC(=O)N/N=C/c2cc(Br)cc(Br)c2O)c1 | 35 | 30* | 29 | nt | nt | nt | 18
